hcDAF12 agonist – activators of H. contortus DAF-12 nuclear receptor; HEK293 hcDAF-12 lit1-tk-luc reporter, luminescence; 0% DMSO, 100% Δ7-dafachronic acid; hit rate 1.4% among 370,000; AID 652067; activation, % at 6.8 µM;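 active means activation above the mean of all tested compounds plus 3 SD, cut at about 5.5% in these data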
hgDAF12 agonist – agonists of H. glycines DAF-12 nuclear receptor. hit rate 1.8% among 370,000. HEK293 GAL4-hgDAF12 UAS-luciferase reporter, agonist luminescence; normalized to butyrate control. activation, % at 6.8 µM;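 active means activation above a cutoff set at the mean of all screened compounds plus 3 SD, cut at about 10% in these data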
DAX1 inh-1 – NR0B1 (DAX1) inhibition | inhibition, % at 6.75 µM | hit rate 0.99% among 340,000 | P51843 | HEK293 Gal4-DAX1 luciferase reporter, luminescence;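 active means inhibition above the mean over all tested compounds plus 3 SD, cut at about 4.2% in these data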;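 further: inhibition shows as a rise in luminescence from relieved DAX1 repression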
Target sequence (P51843 207-470 limits assumed): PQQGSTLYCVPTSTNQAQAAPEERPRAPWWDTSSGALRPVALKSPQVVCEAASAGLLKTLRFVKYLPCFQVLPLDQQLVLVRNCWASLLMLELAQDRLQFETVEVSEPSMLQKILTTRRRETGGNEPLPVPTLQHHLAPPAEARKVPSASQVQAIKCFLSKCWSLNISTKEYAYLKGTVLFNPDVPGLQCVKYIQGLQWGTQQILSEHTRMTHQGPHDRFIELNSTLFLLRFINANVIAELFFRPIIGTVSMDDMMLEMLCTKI
DAX1 inh-2 – inhibitors of DAX1 repression of SF-1 activated StAR promoter. hit rate 1.1% among 370,000. HEK293T StAR-luciferase reporter, SF-1/DAX-1 repression relief. inhibition, % at 6.8 µM;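 active means inhibition above the mean over all tested compounds plus 3 SD, cut at about 3.6% in these data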;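 further: higher inhibition means more luminescence from relief of DAX-1 repression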
ssDAF12 agonist – activates DAF-12 receptor from parasite S. stercoralis; HEK293 ssDAF-12/GRIP1 lit1-tk-luc reporter, luminescence; % of 3 µM dafachronic acid response; activation, % at 6.8 µM; hit rate 1% among 370,000; AID 652126;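 active means activation above the mean over all tested compounds plus 3 SD, cut at about 0.9% in these data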
DAX1 inh confirm – NR0B1 (human) inhibition, confirmation. shares compounds with DAX1 inh-2. inhibition, % at 6.8 µM. hit rate 87% among 2,400. AID 652134. HEK293T StAR-promoter luciferase reporter, SF-1/DAX-1 repression;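 active means inhibition above the average of every tested compound plus 3 SD, cut at about 3.8% in these data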;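 further: active compounds raise luminescence by relieving repression of the StAR reporter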
Target sequence (P51843 whole entry, looked up): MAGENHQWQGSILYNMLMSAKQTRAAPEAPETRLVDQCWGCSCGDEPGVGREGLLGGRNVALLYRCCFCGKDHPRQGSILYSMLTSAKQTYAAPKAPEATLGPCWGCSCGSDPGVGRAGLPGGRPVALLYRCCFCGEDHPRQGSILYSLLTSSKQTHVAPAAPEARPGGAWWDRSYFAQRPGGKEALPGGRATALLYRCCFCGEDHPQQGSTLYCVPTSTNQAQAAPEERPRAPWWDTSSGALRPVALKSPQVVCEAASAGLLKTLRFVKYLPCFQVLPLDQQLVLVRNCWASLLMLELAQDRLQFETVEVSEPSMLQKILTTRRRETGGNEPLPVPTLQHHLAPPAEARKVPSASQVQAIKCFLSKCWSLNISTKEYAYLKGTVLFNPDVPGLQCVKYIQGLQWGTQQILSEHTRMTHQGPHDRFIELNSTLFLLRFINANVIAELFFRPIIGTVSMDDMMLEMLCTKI
SF1 AF2mut Luc – nonselective inhibitor or artifact in SF-1 mutant DAX1 counter-screen; shares compounds with DAX1 inh-2; HEK293 StAR-luciferase, SF-1 AF2 mutant, luminescence; inhibition, % at 6.8 µM; hit rate 78% among 2,400;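 active means inhibition above the mean of all tested compounds plus 3 SD, cut at about 3% in these data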
LXR ag – counter-screen for hcDAF-12 agonists: agonists of human LXR-beta; HEK293 Gal4-LXR tk-luc reporter, luminescence, 24 h; normalized: DMSO 0%, positive control 100%; 3,400 tested, under 10 active; activation, % at 6.8 µM; shares compounds with hcDAF12 agonist;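 active means mean percent activation of the reporter above a cutoff set as the average over tested compounds plus their standard deviation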
hcDAF12 ag – hcDAF-12 agonism, confirmation assay; shares compounds with hcDAF12 agonist; HEK293 hcDAF-12 lit1-tk-luc reporter, luminescence; % of Δ7-dafachronic acid response; AID 743032; activation, % at 6.8 µM; hit rate 61% among 3,400;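 active means mean activation across triplicate tests above the threshold derived from the earlier primary screen, cut at about 5.5% in these data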
hgDAF12 conf – hgDAF-12 agonism, confirmation assay. shares compounds with hgDAF12 agonist. HEK293 GAL4-hgDAF12 luciferase reporter, agonist mode; percent of butyrate response. activation, % at 6.8 µM. hit rate 80% among 3,300. AID 743050;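 active means mean activation over triplicate wells above the hit cutoff derived from the earlier primary screen, cut at about 11% in these data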
LXR ag 2 – activates human LXR-beta, counter-screen for DAF-12 agonists. shares compounds with hgDAF12 agonist. HEK293 Gal4-LXR luciferase reporter, 24 h. activation, % at 6.8 µM. 3,300 tested, under 10 active. AID 743051;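 active means mean activation of the triplicate above a set limit carried over from the primary screen, none filed active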
Each line names hits and unclear results; the compound was inactive in the other large screens (follow-up assays come after a bar, where shown). Rows were chosen to be rich in hits. Some 4.1% of all compounds tested hit in one or more screens of this group.

COC(=O)[C@]12C[C@H](CC(=O)N3CCCC3)C(=O)N(CCc3ccc(OC)c(OC)c3)C1=C[C@H](C(C)C)O[C@@H]2C1CC1	none (no result: DAX1 inh-1)
S=c1[nH]nc(-c2cc(-c3ccccc3)n[nH]2)n1N=Cc1cccc(OCc2ccccc2)c1	none (no result: DAX1 inh-1)
O=C(NC1CCCCC1)c1ccc(-c2ccccc2[N+](=O)[O-])o1	hcDAF12 agonist 7.9, hgDAF12 agonist 15, DAX1 inh-2 9.3, ssDAF12 agonist 1.1 | DAX1 inh confirm 8.9 | SF1 AF2mut Luc 5.5 | LXR ag inactive | hcDAF12 ag 7.3 | hgDAF12 conf 14 | LXR ag 2 inactive
O=[N+]([O-])c1cccc(COc2ccc(CN3CCOCC3)cc2)c1	hcDAF12 agonist 7.8, hgDAF12 agonist 20, DAX1 inh-2 7.2, ssDAF12 agonist 1.4 | DAX1 inh confirm 9.8 | SF1 AF2mut Luc 5.5 | LXR ag inactive | hcDAF12 ag 6.6 | hgDAF12 conf 16 | LXR ag 2 inactive
Cc1ccc(-c2nc3ccc(C)cn3c2CC2CCCCC2)cc1	hcDAF12 agonist 10, hgDAF12 agonist 21, DAX1 inh-2 7.2, ssDAF12 agonist 2.2 (no result: DAX1 inh-1) | DAX1 inh confirm 3.8 | SF1 AF2mut Luc 3.2 | LXR ag inactive | hcDAF12 ag 9.1 | hgDAF12 conf 11 | LXR ag 2 inactive
CC(C)(C)c1ccc(-c2nnc(N)s2)cc1	hgDAF12 agonist 17, DAX1 inh-2 5.0 | DAX1 inh confirm 11 | SF1 AF2mut Luc 7.0 | hgDAF12 conf 12 | LXR ag 2 inactive
COc1ccccc1OCCNC(=O)c1ccc2c(c1)OCCO2	hgDAF12 agonist 17, DAX1 inh-2 7.8 | DAX1 inh confirm 8.9 | SF1 AF2mut Luc 6.0 | hgDAF12 conf 14 | LXR ag 2 inactive
CCOc1ccc(-n2c(SCC(=O)Nc3ccc4c(c3)c3ccccc3n4CC)nnc2-c2cccnc2)cc1	none (no result: DAX1 inh-1)
Clc1ccc(OCc2nc3ccccc3[nH]2)cc1	hgDAF12 agonist 23, DAX1 inh-2 4.7 | DAX1 inh confirm 9.8 | SF1 AF2mut Luc 9.3 | hgDAF12 conf inactive | LXR ag 2 inactive
O=c1oc2cc(O)ccc2cc1-c1ccccc1	none
N#Cc1ccccc1NCCCN1CCC(C(O)(c2ccccc2)c2ccccc2)CC1	none (no result: DAX1 inh-1)
CC1CCN(c2ccc(C(=O)O)cc2NS(=O)(=O)c2cccc3cccnc23)CC1	none (no result: DAX1 inh-1)
COc1ccc(Nc2nc(C)c(C(C)=O)s2)cc1	hgDAF12 agonist 17, DAX1 inh-2 4.9 (no result: DAX1 inh-1) | DAX1 inh confirm 5.1 | SF1 AF2mut Luc 4.6 | hgDAF12 conf inactive | LXR ag 2 inactive
Cc1ccn2c(Cc3ccccc3)c(-c3ccc(F)cc3)nc2c1	hgDAF12 agonist 16, DAX1 inh-2 5.9 | DAX1 inh confirm inactive | SF1 AF2mut Luc inactive | hgDAF12 conf 11 | LXR ag 2 inactive
O=C(Nc1nc2ccccc2[nH]1)c1ccc([N+](=O)[O-])cc1	none
c1ccc2c(C3=NNC(=NC4CC4)SC3)c[nH]c2c1	hcDAF12 agonist 14, hgDAF12 agonist 20, DAX1 inh-2 7.0, ssDAF12 agonist 2.1 | DAX1 inh confirm 19 | SF1 AF2mut Luc 7.1 | LXR ag inactive | hcDAF12 ag 7.6 | hgDAF12 conf 13 | LXR ag 2 inactive
CCCCNC(=O)C1CCCN1C(=O)Nc1ccc2c(c1)OCO2 (centres undefined)	none (no result: DAX1 inh-1)
CC(C)(C)/C(O)=C/c1nc2ccccc2[nH]c1=O	none
N#Cc1cccc(NC(=O)OC2CCC23CCC(c2ccccc2)CC3)c1 (centres undefined)	none (no result: DAX1 inh-1)
N/C(=N\OC(=O)Cc1ccccc1[N+](=O)[O-])c1ccncc1	none
Cn1nnc2cc(C(=O)NC3CC3)ccc21	none
COc1ccc(-c2cn3cc(C(F)(F)F)cc(Cl)c3n2)cc1	hcDAF12 agonist 12, hgDAF12 agonist 23, DAX1 inh-2 5.1, ssDAF12 agonist 2.6 | DAX1 inh confirm 8.7 | SF1 AF2mut Luc 6.9 | LXR ag inactive | hcDAF12 ag 15 | hgDAF12 conf 21 | LXR ag 2 inactive
COc1ccc2cc(-c3cc(C(=O)O)c4ccccc4n3)ccc2c1	hcDAF12 agonist 8.8, hgDAF12 agonist 13, DAX1 inh-2 5.2, ssDAF12 agonist 3.0 | DAX1 inh confirm 11 | SF1 AF2mut Luc 3.2 | LXR ag inactive | hcDAF12 ag inactive
O=C1NC[C@H](Cc2ccccc2)N(CC2CCN(CC3CCCC3)CC2)C1=O	none
O=C(O)CCCC(=O)Nc1ccc(OCc2nc3ccccc3s2)cc1	none
Cc1ccnc(NC(=O)c2cccc(S(=O)(=O)N3CCCc4ccccc43)c2)c1	hgDAF12 agonist 13, DAX1 inh-2 7.7 | DAX1 inh confirm 9.1 | SF1 AF2mut Luc 6.4 | hgDAF12 conf 12 | LXR ag 2 inactive
O=C(Nc1ccc(N2CCCCC2)cc1)c1ccccc1	hcDAF12 agonist 7.2, hgDAF12 agonist 14.7, DAX1 inh-2 7.3 | DAX1 inh confirm 17.3 | SF1 AF2mut Luc 6.7 | LXR ag inactive | hcDAF12 ag inactive | hgDAF12 conf 16.6 | LXR ag 2 inactive
COc1ccc(Cn2ccc3ccc(-c4ccc5ccn(Cc6ccccc6F)c5c4)cc32)cc1	none (no result: DAX1 inh-1)
COc1ncccc1-c1nnn(-c2ccccc2Br)n1	none
CC1CCc2c(sc(NC(=O)C3=COCCO3)c2C(N)=O)C1 (centres undefined)	hcDAF12 agonist 8.7, hgDAF12 agonist 15, DAX1 inh-2 5.7, ssDAF12 agonist 1.4 | DAX1 inh confirm 12 | SF1 AF2mut Luc 6.5 | LXR ag inactive | hcDAF12 ag inactive | hgDAF12 conf 19 | LXR ag 2 inactive
Cc1ccc2nc(-c3ccccc3)c(Cc3ccccn3)n2c1	hcDAF12 agonist 7.4, hgDAF12 agonist 13, DAX1 inh-2 5.1, ssDAF12 agonist 1.4 (no result: DAX1 inh-1) | DAX1 inh confirm 7.4 | SF1 AF2mut Luc 6.2 | LXR ag inactive | hcDAF12 ag 8.3 | hgDAF12 conf 16 | LXR ag 2 inactive
O=C(Nc1ccc(S(=O)(=O)N2CCCC2)cc1)c1cncc(Br)c1	none
CN(C)CCCNc1nc(-c2ccccc2)nc2ccccc12	none
